Laboratory results published in PubChem BioAssay (NCATS).
Inconclusive results are not listed. Activity calls are given as the source filed them. Unless noted, calls follow the shape of the dose curve; as a rule, active = well fitted curve in the direction sought with a large enough effect; inconclusive = small, poorly fitted or top-dose-only effect, or another doubt; inactive = no such curve, though single readings can be large; an effect the other way counts as inactive or inconclusive.

Columns and labels:
[1] = Primary qHTS to identify inhibitors of SARS-CoV-2 cell entry (AID 1645846; calls by dose curve; also: nearly all actives have a fitted effect of over 45% in size); settings: activity change, negative = inhibition: at 57.1 µM (top of the series) unless noted
Outline: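 Inhibition of spike-mediated entry was scored in human ACE2-transfected Expi293F cells. Particles were MLV-pseudotyped with Wuhan-Hu-1 S carrying a 19-aa C-terminal deletion; signal was luciferase after two days, scaled between spike PP and fusion-protein-free PP.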

[2] = system: CRL-7250; assay: qHTS assay to identify novel small-molecules to repurpose for Merkel cell carcinoma treatment (AID 1296009); settings: MCC and control cell lines, CellTiter-Glo viability, 72 h; series mostly up to 92 µM; also: nearly all actives have a fitted effect of over 60% in size
Outline: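 Cells exposed to NPC (8-point) and MIPE (11-point) compound dilutions for 72 hr at 37 degree celsius; viability read by CellTiter-Glo luminescence, normalized to no-cell and DMSO in-plate controls.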

[3] = Cytotoxicity counterscreen for inhibitors of SARS-CoV-2 cell entry (AID 1645845; calls by dose curve; also: nearly all actives have a fitted effect of over 50% in size)
Outline: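 Expi293F/hACE2 cells seeded overnight; cpd pin-transferred in DMSO, 1 h preincubation, + media, 48 h 37 C 5% CO2; ATPLite 1step luminescence; normalized to cells and no cells.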

[4] = P-glycoprotein substrates identified in KB-8-5-11 adenocarcinoma cell line, qHTS therapeutic library screen (AID 1346987); also: potency is read from the fitted curve at half-maximal effect; nearly all actives have a fitted effect of over 65% in size
Outline: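 KB-8-5-11: colchicine-selected sub-line of KB-3-1 over-expressing P-gp; assay medium lacked colchicine. 72 h drug exposure at 37 degree C, CellTiter-Glo.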

[5] = biological target: Calcium and integrin-binding protein 1 (Homo sapiens) (UniProt Q99828); assay: Primary qHTS for Identification of Calcium Integrin Binding Protein 1 (CIB1) Competitor (AID 1508620);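 also: GST tagged CIB1 binding a fluorescein labelled alphaIIb integrin peptide tracer; top concentration of the series differs between compounds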
Outline: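 Fluorescence polarization competition: CIB1-GST (1 uM final) preincubated with compound 15 min at room temperature, then FITC-labeled alphaIIb peptide (100 nM final) added for another 15 min. Polarization read at Ex 480/Em 540.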

[6] = Primary qHTS for inhibitors of nuclear receptor binding SET domain protein 2 (NSD2) in an RCH-ACV wild type WT cells (2C) (AID 1645877); also: potency is read from the fitted curve at half-maximal effect; nearly all actives have a fitted effect of over 70% in size
[7] = biological target: Glutathione peroxidase 1 (Homo sapiens) (UniProt P07203); assay: Primary qHTS Assay for Inhibitors of Recombinant Selenoprotein Glutathione Peroxidase 1 (GPX1) (AID 1845191); also: nearly all actives have a fitted effect of over 65% in size
Outline: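 Recombinant GPX1 (10 nM final) was preincubated with compound for 30 min at room temperature, then reacted with 1 mM GSH, 0.5 mM CHP, 0.5 mM NADPH and 100 nM glutathione reductase; NADPH fluorescence (340/450 nm) was read at 0 and 15 min.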

[8] = biological target: Phospholipid hydroperoxide glutathione peroxidase GPX4 (Homo sapiens) (UniProt P36969); assay: Primary qHTS Assay for Inhibitors of Recombinant Selenoprotein Glutathione Peroxidase 4 (GPX4) (AID 1845192); also: nearly all actives have a fitted effect of over 65% in size
Outline: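 GR-coupled readout: 100 nM GR, 1 mM GSH, 0.5 mM NADPH; NADPH fluorescence (ex 340/em 450 nm) read at t=0 and after 15 min RT. GPX4 200 nM, preincubated 30 min with compound; substrate 0.5 mM CHP.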

[9] = biological target: Luciferin 4-monooxygenase (Photinus pyralis) (UniProt P08659); assay: Primary firefly luciferase (FLuc) qHTS assay for identification of artifact compounds. (AID 1845220); settings: outcome: dose series up to 54.1 µM unless noted; also: nearly all actives have a fitted effect of over 60% in size
Outline: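 In this counter-screen for luciferase artifacts, test compounds met substrate (10 uM each luciferin and ATP) before 10 nM enzyme started the reaction. Light output was measured 5 min later.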

[10] = Primary fluorescence-based thiol-reactive (MSTI) qHTS assay for identification of artifact compounds. (AID 1845221); also: nearly all actives have a fitted effect of over 65% in size; also: potency is read from the fitted curve at half-maximal effect
Outline: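 First, 4 uM MSTI in 2% DMSO/PBS pH 7.4 was dispensed; next, compounds were added; then plates sat 1 h at room temperature without light. Finally, emission at 598 nm was recorded.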

[11] = system: Nanoluciferase (engineered Oplophorus gracilirostris luciferase); assay: Primary Nanoluciferase (NLuc) qHTS assay for identification of artifact compounds. (AID 1845222);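 also: NLuc secreted into diluted conditioned medium of S16 cells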
Outline: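 Using secreted nanoluciferase in S16 culture medium (0.22 um filtered, 1:55 dilution), compounds were preincubated 15 min at RT. Signal was generated with Nano-Glo reagent (1:100) over 5 min.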

[12] = Primary redox qHTS assay for identification of artifact compounds. (AID 1845223)
Outline: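 Amplex Red (25 uM) and HRP (250 mU/mL) in HBSS, with compounds for 15 min, then 250 uM DTT for 30 min, room temperature, dark. Fluorescence 525/598 nm read; normalized to DMSO and 10 uM DA3003; Hill fit.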

[13] = system: C33A; assay: Primary qHTS to identify gynecologic anti-cancer compounds using libraries of approved drugs and bioactive compounds (AID 1345084); settings: Gynecologic cancer cell panel viability, ATPlite luminescence, 48 h; series mostly up to 57.5 µM; also: nearly all actives have a fitted effect of over 55% in size
Outline: (§1)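 48 h compound exposure at 37 C, 5% CO2; five-point qHTS. ATPlite luminescence readout of cell ATP.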

[14] = system: CAOV3; assay: as above; settings: Gynecologic cancer cell panel viability, ATPlite luminescence, 48 h; series mostly up to 57.5 µM
Outline: as §1

[15] = system: CASKI; assay: as above; settings: Gynecologic cancer cell panel viability, ATPlite luminescence, 48 h; series mostly up to 57.5 µM
Outline: as §1

[16] = system: Es-2; assay: as above; settings: Gynecologic cancer cell panel viability, ATPlite luminescence, 48 h; series mostly up to 57.5 µM
Outline: as §1

[17] = system: JEG-3; assay: as above; settings: Gynecologic cancer cell panel viability, ATPlite luminescence, 48 h; series mostly up to 57.5 µM
Outline: as §1

[18] = system: OV90; assay: as above; settings: Gynecologic cancer cell panel viability, ATPlite luminescence, 48 h; series mostly up to 57.5 µM
Outline: as §1

[19] = system: Tov-21-G; assay: as above; settings: Gynecologic cancer cell panel viability, ATPlite luminescence, 48 h; series mostly up to 57.5 µM
Outline: as §1

[20] = system: Tov112D; assay: as above; settings: Gynecologic cancer cell panel viability, ATPlite luminescence, 48 h; series mostly up to 57.5 µM
Outline: as §1

[21] = system: Zika virus NS2B-NS3 protease (unlinked complex); assay: Primary screen GU Rhodamine qHTS for Zika virus inhibitors: Unlinked NS2B-NS3 protease assay (AID 1347159); also: nearly all actives have a fitted effect of over 60% in size
Outline: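 Noncovalent NS2B hydrophilic domain/NS3 protease complex (25 nM final) in 10 mM Tris-HCl pH 8.0, 0.01% Tween 20, preincubated 15 min with compounds (up to 114 microM), then 1.5 microM Rhodamine110 substrate. Fluorescence change over 15 min fitted to 4-parameter Hill.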

[22] = system: Zika virus NS2B-NS3 protease (linked construct); assay: Primary screen NINDS Rhodamine qHTS for Zika virus inhibitors (AID 1347160); also: nearly all actives have a fitted effect of over 55% in size
Outline: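 Purified NS2B-NS3 protease with the NS2B hydrophilic domain joined by a flexible linker (25 nM) in 10 mM Tris-HCl pH 8.0, 0.01% Tween 20, preincubated 15 min at RT with compound; Rhodamine110 peptide substrate 1.5 µM; fluorescence change over 15 min; 4-parameter Hill fit.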

[23] = biological target: Cytochrome P450 2D6 (Homo sapiens) (UniProt P10635); assay: Cytochrome P450 family 2 subfamily D member 6 (CYP2D6) small molecule antagonists: luciferase biochemical (cell-free) qHTS assay (AID 1645840; active = well fitted curve in the direction sought with a large enough effect in the repeat runs; an effect the other way counts as inactive or inconclusive; also: potency is read from the fitted curve at half-maximal effect; nearly all actives have a fitted effect of over 55% in size)
Outline: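 P450-Glo luminescent screen: recombinant CYP2D6 enzyme–proluciferin substrate mix preincubated with compound 10 min at room temperature, then NADPH regeneration added for 1 h at room temperature. Detection reagent added for 20 min; luciferin light read as relative luminescence units.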

[24] = biological target: Cytochrome P450 2C9 (Homo sapiens) (UniProt P11712); assay: Cytochrome P450 family 2 subfamily C member 9 (CYP2C9) small molecule antagonists: luciferase biochemical (cell-free) qHTS assay (AID 1645842; active = well fitted curve in the direction sought with a large enough effect in the repeat runs; an effect the other way counts as inactive or inconclusive; also: nearly all actives have a fitted effect of over 55% in size)
Outline: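 Luminescence, after 20 min with luciferin detection reagent, reflected CYP2C9 turnover during a 1 h NADPH-driven reaction at 37C. Enzyme-substrate mix contained 0.4% bovine serum albumin and was preincubated with compound 10 min at room temperature.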

[25] = system: Hek293T; assay: Primary qHTS to identify gynecologic anti-cancer compounds using libraries of approved drugs and bioactive compounds (AID 1345084); settings: Gynecologic cancer cell panel viability, ATPlite luminescence, 48 h, control line for the selectivity index; series mostly up to 57.5 µM; also: nearly all actives have a fitted effect of over 55% in size
Outline: as §1

[26] = system: PA-1; assay: as above; settings: Gynecologic cancer cell panel viability, ATPlite luminescence, 48 h; series mostly up to 57.5 µM
Outline: as §1

[27] = system: SKOV3; assay: as above; settings: Gynecologic cancer cell panel viability, ATPlite luminescence, 48 h; series mostly up to 57.5 µM
Outline: as §1

Chain of Phospholipid hydroperoxide glutathione peroxidase GPX4 (Homo sapiens) (P36969 whole entry, looked up): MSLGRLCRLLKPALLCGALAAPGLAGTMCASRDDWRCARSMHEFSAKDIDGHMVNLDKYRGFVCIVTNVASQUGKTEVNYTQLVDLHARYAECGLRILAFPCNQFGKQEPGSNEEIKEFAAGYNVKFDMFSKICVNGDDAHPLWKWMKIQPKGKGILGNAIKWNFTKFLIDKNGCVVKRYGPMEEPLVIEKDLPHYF
Chain of Glutathione peroxidase 1 (Homo sapiens) (P07203 whole entry, looked up): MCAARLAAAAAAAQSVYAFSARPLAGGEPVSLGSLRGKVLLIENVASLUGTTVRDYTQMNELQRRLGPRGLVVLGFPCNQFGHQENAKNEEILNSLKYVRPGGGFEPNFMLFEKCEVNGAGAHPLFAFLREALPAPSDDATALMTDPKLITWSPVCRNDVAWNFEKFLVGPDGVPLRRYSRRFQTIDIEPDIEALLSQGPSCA
Chain of Calcium and integrin-binding protein 1 (Homo sapiens) (Q99828 whole entry, looked up): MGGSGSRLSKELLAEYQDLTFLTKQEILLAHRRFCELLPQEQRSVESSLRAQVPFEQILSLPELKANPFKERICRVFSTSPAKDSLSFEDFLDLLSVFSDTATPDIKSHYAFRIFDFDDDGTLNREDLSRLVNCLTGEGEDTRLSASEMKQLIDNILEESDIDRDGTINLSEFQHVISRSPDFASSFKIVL
Chain of Cytochrome P450 2D6 (Homo sapiens) (P10635 whole entry, looked up): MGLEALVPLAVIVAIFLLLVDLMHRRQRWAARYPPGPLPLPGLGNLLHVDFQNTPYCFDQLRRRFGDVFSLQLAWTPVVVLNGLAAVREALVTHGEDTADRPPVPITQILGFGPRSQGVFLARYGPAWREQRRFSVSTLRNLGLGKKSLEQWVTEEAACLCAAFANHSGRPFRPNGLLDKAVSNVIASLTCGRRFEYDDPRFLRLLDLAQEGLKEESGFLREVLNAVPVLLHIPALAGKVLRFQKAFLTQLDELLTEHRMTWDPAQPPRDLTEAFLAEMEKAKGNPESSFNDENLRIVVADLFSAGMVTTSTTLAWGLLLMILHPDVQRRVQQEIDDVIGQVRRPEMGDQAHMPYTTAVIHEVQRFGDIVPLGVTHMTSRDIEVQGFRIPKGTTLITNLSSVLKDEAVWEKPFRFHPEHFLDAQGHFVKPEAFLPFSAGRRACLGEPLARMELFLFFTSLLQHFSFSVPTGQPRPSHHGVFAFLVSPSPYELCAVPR
Chain of Cytochrome P450 2C9 (Homo sapiens) (P11712 whole entry, looked up): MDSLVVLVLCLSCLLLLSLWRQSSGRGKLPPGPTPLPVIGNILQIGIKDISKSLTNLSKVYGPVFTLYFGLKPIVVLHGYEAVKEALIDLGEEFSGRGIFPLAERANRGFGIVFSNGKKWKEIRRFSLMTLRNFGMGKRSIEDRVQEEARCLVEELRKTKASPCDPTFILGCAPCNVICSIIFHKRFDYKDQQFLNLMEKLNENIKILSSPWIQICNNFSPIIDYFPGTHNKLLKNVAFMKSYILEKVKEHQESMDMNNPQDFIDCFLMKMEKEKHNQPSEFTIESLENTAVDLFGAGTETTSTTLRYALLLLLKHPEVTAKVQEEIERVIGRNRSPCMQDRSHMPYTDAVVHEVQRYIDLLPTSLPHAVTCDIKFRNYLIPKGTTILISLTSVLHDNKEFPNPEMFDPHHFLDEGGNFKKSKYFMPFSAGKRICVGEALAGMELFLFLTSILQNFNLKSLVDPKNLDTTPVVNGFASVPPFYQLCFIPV

Cc1cccc(-c2[nH]c(CNc3ccccc3F)nc2-c2ccc3ncnn3c2)n1
inactive: Potency [2]
-32.1%: activity change, negative = inhibition [1]

CS(=O)(=O)c1ccc(Oc2cc(F)cc(C#N)c2)c2c1[C@H](O)C(F)(F)C2
inactive: Potency [3] | Potency [1] | Potency [2]

C=CC(C)(C)C12C=C(O)C(=O)N3/C(=C\c4cnc[nH]4)C(=O)NC31N(OC)c1ccccc12 (configuration not stated)
active: Potency [4] 7.96 µM | Potency [6] 10 µM | Potency [10] 4.12 µM
inactive: Potency [5] | Potency [7] | Potency [8] | outcome [9] inactive [at 25.7 µM] | Potency [11] | Potency [12] | Potency [13] | Potency [14] | Potency [15] | Potency [16] | Potency [17] | Potency [18] | Potency [19] | Potency [20]

O=C1C(c2c(O)[nH]c3ccccc23)=Nc2ccccc21
inactive: Potency [3] | Potency [1] | Potency [2]

FC(F)(F)c1ccc(N2CCNCC2)nc1Cl
active: Potency [23] 15.1 µM
inactive: Potency [21] | Potency [22] | Potency [5] | Potency [24] | Potency [7] | Potency [8] | outcome [9] | Potency [10] | Potency [11] | Potency [12] | Potency [13] | Potency [14] | Potency [15] | Potency [16] | Potency [25] | Potency [17] | Potency [18] | Potency [26] | Potency [27] | Potency [19] | Potency [20]

CCNCc1nc2c(N)nc3ccccc3c2n1CC(C)(C)O
inactive: Potency [3] | Potency [2]
-33.4%: activity change, negative = inhibition [1]

CCNC(=O)CCC/C=C\C[C@@H]1[C@@H](/C=C/C(O)CCc2ccccc2)[C@@H](O)C[C@@H]1O (some centres not stated)
-23.1%: activity change, negative = inhibition [1]
inactive: Potency [3] | Potency [2]

Cc1c(-c2ccnn2C)cc(C(=O)NCc2ccc(S(C)(=O)=O)cn2)c(=O)n1-c1cccc(C(F)(F)F)c1
inactive: Potency [3] | Potency [1] | Potency [2]

CCS(=O)(=O)N1CCC([C@@H](C)n2c(C)c(C(=O)NCc3c(OC)cc(C)[nH]c3=O)c3ccccc32)CC1
inactive: Potency [3] | Potency [1] | Potency [2]

COc1ccc2cc(OCC3(C(=O)O)CN(C(=O)c4ccc(F)cc4)C3)ccc2c1
inactive: Potency [3] | Potency [2]
-2.33%: activity change, negative = inhibition [1]

Cc1c(F)cc(C(=O)NC2CC2)cc1-c1ccc(C(=O)NCC(C)(C)C)cn1
inactive: Potency [3] | Potency [2]
-35.5%: activity change, negative = inhibition [1]

CCNC1(C(N)=O)CCN(c2ncnc3c2nc(-c2ccccc2Cl)n3-c2ccc(Cl)cc2)CC1
inactive: Potency [3] | Potency [2]

c1cc(-c2cnn3cc(-c4ccc(N5CCNCC5)cc4)cnc23)c2cccnc2c1
inactive: Potency [3] | Potency [1] | Potency [2]

CNc1nc(C)nc(N[C@H]2CCC[C@@H](C(=O)NCc3ccc(C#N)cc3C(F)(F)F)C2)n1
inactive: Potency [1] | Potency [2]

NC1CCC(N[C@@H]2C[C@H]2c2ccccc2)CC1 (some centres not stated)
-44.4%: activity change, negative = inhibition [1]
inactive: Potency [3] | Potency [2]

O=C([C@@H](Cc1cccc(C(F)(F)F)c1)NS(=O)(=O)c1cc(F)c2c(c1)CCNC2)N1CCCC1
inactive: Potency [3] | Potency [2]
